Assay outcomes: PubChem, National Center for Advancing Translational Sciences (NCATS)
Cruzain noTriton: cruzain (T. cruzi) inhibition without detergent. P25779. purified cruzain, Z-FR-AMC fluorescence, no detergent. Potency, µM, without a hit: max response, negative = inhibition, actives largely listed as inhibitors. 200,000 tested, 2.3% active;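 further: plate controls were enzyme without inhibitor for no effect and buffer without enzyme for full effect; nearly all actives have a fitted effect of over 40% in size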
Target sequence (P25779 123-467 limits assumed): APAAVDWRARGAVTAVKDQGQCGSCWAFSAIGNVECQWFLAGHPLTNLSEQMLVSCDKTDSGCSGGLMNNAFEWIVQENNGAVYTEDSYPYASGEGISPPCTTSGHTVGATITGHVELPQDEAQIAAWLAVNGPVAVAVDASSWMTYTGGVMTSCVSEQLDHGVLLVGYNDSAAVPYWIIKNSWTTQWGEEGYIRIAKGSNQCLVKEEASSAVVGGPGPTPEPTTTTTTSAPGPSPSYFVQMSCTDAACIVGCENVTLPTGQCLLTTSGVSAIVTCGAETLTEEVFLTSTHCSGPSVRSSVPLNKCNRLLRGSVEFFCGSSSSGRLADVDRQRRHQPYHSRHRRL
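Purified cruzain at 1.5 nM, pre-incubated 15 min with compound at room temperature in 100 mM sodium acetate pH 5.5, 5 mM DTT, 0.00005% Triton X-100. Reaction started with 2 uM Z-FR-AMC; AMC fluorescence increase over 60 s gives rate.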
Cruzain inh Det: cruzain (T. cruzi) inhibition with detergent; purified cruzain, Z-FR-AMC fluorescence, 0.01% Triton; Potency, µM, for the others: max response, negative = inhibition, most hits filed as inhibitors; 200,000 tested, 0.43% active; P25779;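 further: plate controls were neutral wells for no effect and buffer without enzyme for full effect; nearly all actives have a fitted effect of over 40% in size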
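15 min RT preincubation of 1.5 nM cruzain with compound, then 2 uM Z-FR-AMC added; kinetic AMC fluorescence, 60 s delta. Triton X-100 0.01%, pH 5.5.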
* = called active by the depositor. Only some compounds are listed: those with a hit (about 2.5% of all), similar ones and a draw of the others. The call rests on the fitted dose curve; in most records, active means well fitted curve in the direction sought with a large enough effect; inconclusive means small, poorly fitted or top-dose-only effect, or another doubt; inactive means no such curve, though single readings can be large; an effect the other way counts as inactive or inconclusive. Potency means the concentration at half of the fitted maximal effect.

COc1cccc(Cn2c(=O)c(-c3cccc(Cl)c3)nc3cncnc32)c1 was read as Cruzain noTriton 4% and Cruzain inh Det -6%.
`CC(C)(C)C(=O)Nc1nc2c(s1)COc1ccccc1-2` gave Cruzain noTriton 6% and Cruzain inh Det -13%.
Screening Clc1cccc(/C=N/Nc2nc(Cl)nc3ccccc23)c1 returned Cruzain noTriton inconclusive and Cruzain inh Det -10%.
`Cc1ccc(S(=O)(=O)NCC(=O)OCN2C(=O)c3ccccc3C2=O)cc1` gave Cruzain noTriton 25µM* and Cruzain inh Det 22µM*.
For COc1ccc(Cn2c(O)c(C=Nc3ccc(C)cc3)c3ccccc3c2=O)cc1 the results were Cruzain noTriton 13µM* and Cruzain inh Det 0%.
For O=C(NC(C(=O)N/N=C/c1ccccc1)c1n[nH]c(=O)c2ccccc12)c1ccccc1 (stereo unspecified) the results were Cruzain noTriton -13% and Cruzain inh Det -9%.
For COc1cc([N+](=O)[O-])ccc1NC(=O)N1CCC2(CC1)Nc1ccccc1-n1cccc12 the results were Cruzain noTriton 25µM* and Cruzain inh Det -2%.
O=C(NC1CCCCC1)C(c1ccccc1)N(C(=O)Cc1ccsc1)c1ccccc1 (stereo unspecified) was read as Cruzain noTriton 16µM* and Cruzain inh Det 4%.
For Cc1cc(=O)oc2c(CN(C)Cc3ccccc3)c(O)ccc12 the results were Cruzain noTriton inconclusive and Cruzain inh Det 20µM*.
`CCCn1c(=O)sc2cc(NC(=O)c3ccccc3Cl)ccc21` gave Cruzain noTriton -5% and Cruzain inh Det -7%.
`CC(C)(C)c1ccc(C(=O)NC(=S)Nc2sc3c(c2C#N)CCC3)cc1` gave Cruzain noTriton 10µM* and Cruzain inh Det -4%.
`O=C(Cn1c(=O)n2nc(-c3cccc(F)c3)nc2c2ccccc21)N1CCN(c2ccc(F)cc2)CC1` gave Cruzain noTriton 14% and Cruzain inh Det 0%.
CCc1ccc2occ(CC(=O)NCc3ccccc3)c2c1 was read as Cruzain noTriton 4% and Cruzain inh Det -9%.
Screening COc1ccccc1C1C2=C(N=c3s/c(=C/c4cccc(OCC(=O)O)c4)c(=O)n31)c1ccccc1CC2 (stereo unspecified) returned Cruzain noTriton inconclusive and Cruzain inh Det 28µM*.
`CCN(c1ccc(C)cc1C)S(=O)(=O)c1nnc(NC(=O)c2ccc(F)cc2)s1` gave Cruzain noTriton 9% and Cruzain inh Det -5%.
For Cc1ccc([N+](=O)[O-])cc1S(=O)(=O)N(C(=O)c1ccncc1)c1ccc2oc3c(c2c1)CCCC3 the results were Cruzain noTriton 13µM* and Cruzain inh Det -2%.
COc1ccc(CCNC(=O)CCc2c(C)nc3cc(-c4ccccc4OC)nn3c2C)c(OC)c1 was read as Cruzain noTriton inconclusive and Cruzain inh Det -9%.
For CN1CCN(Cc2nc3cccc4c3c([n+]2[O-])-c2ccccc2-4)CC1 the results were Cruzain noTriton -8% and Cruzain inh Det 2%.
For OC1CCN(c2c3c(nc4cc(-c5cccc(F)c5)nn24)CCCC3)CC1 the results were Cruzain noTriton -5% and Cruzain inh Det -10%.
Screening Cc1cccc(OCC(=O)NCCc2nc3ccccc3[nH]2)c1C returned Cruzain noTriton 3% and Cruzain inh Det 4µM*.
Screening COc1ccc(C(=O)c2sc(Nc3ccccc3)c(C(=O)Nc3ccc(OC)c(OC)c3)c2N)cc1 returned Cruzain noTriton -22% and Cruzain inh Det -7%.
`CCCCC(=O)Nc1nc(C)c(-c2csc(Nc3ccccc3OC)n2)s1` gave Cruzain noTriton inconclusive and Cruzain inh Det -3%.
`COc1ccc2c(c1)c1c(c(=O)n(-c3cccc(C)c3)c(=O)n1CC(=O)NCC1CCCO1)n2C` (stereo unspecified) gave Cruzain noTriton 5% and Cruzain inh Det -4%.
Screening Nc1nc(SCC(=O)NCc2ccccc2Cl)[nH]c(=O)c1NC(=O)c1ccccc1F returned Cruzain noTriton inconclusive and Cruzain inh Det 3%.
CCc1ccc(Cc2cnc(NC(=O)c3ccc4c(c3)CC(c3ccccc3)OC4=O)s2)cc1 (stereo unspecified) was read as Cruzain noTriton inconclusive and Cruzain inh Det 0%.
For C=CCC(C)(O)c1cccc(Br)c1 (stereo unspecified) the results were Cruzain noTriton 14% and Cruzain inh Det 1%.
O=C(OCC(=O)N1CCc2ccccc21)c1cccc(S(=O)(=O)N2CCCc3ccccc32)c1 was read as Cruzain noTriton inconclusive and Cruzain inh Det 3%.
For COc1ccc(C2NCCc3c2[nH]c2ccccc32)cc1CSc1nc2ccccc2s1 (stereo unspecified) the results were Cruzain noTriton 25µM* and Cruzain inh Det -10%.
Cc1ccc2c(c1)c(N=NC(N)=S)c(O)n2Cc1ccccc1 was read as Cruzain noTriton 2.5µM* and Cruzain inh Det inconclusive.
Screening Nc1c(-c2cccs2)cnn1-c1nc(-c2ccc(F)cc2)cs1 returned Cruzain noTriton -21% and Cruzain inh Det 6%.
CCC(C)NC(=O)c1ccc(Cn2c(=O)c3cccn3c3cccnc32)cc1 (stereo unspecified) was read as Cruzain noTriton 2% and Cruzain inh Det -1%.
